# This is part of a sample that, as a whole, favours compounds with a hit. Of some 83,000 tested, about 20% had one in any assay.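 Each cell line was grown in a 96-well plate and treated with one concentration of compound for 48 hours. Values below 10 were considered active.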 A number with no mark means an inactive call. Active and inactive are the calls of the source.
# Legend:
# Assay in all cases: NCI-60 one-dose screen, 48 h (100 = growth as untreated, 0 = no growth, -100 = all killed)
# Conditions in all cases: 10 µM unless noted
# HCT-15 colon = system: HCT-15 colon
# HT29 colon = system: HT29 colon
# SNB-75 CNS = system: SNB-75 CNS
# SNB-19 CNS = system: SNB-19 CNS
# U251 CNS = system: U251 CNS
# PC-3 prostate = system: PC-3 prostate
# SK-MEL-5 melanoma = system: SK-MEL-5 melanoma
# UACC-62 melanoma = system: UACC-62 melanoma
# LOX IMVI melanoma = system: LOX IMVI melanoma
# SK-MEL-28 melanoma = system: SK-MEL-28 melanoma
# SK-MEL-2 melanoma = system: SK-MEL-2 melanoma
# EKVX NSCLC = system: EKVX NSCLC
# SN12C renal = system: SN12C renal
# UO-31 renal = system: UO-31 renal
# TK-10 renal = system: TK-10 renal
# ACHN renal = system: ACHN renal
# CAKI-1 renal = system: CAKI-1 renal
# A498 renal = system: A498 renal
# MOLT-4 leukemia = system: MOLT-4 leukemia
# CCRF-CEM leukemia = system: CCRF-CEM leukemia
SMILES,growth (HCT-15 colon),growth (HT29 colon),growth (SNB-75 CNS),growth (SNB-19 CNS),growth (U251 CNS),growth (PC-3 prostate),growth (SK-MEL-5 melanoma),growth (UACC-62 melanoma),growth (LOX IMVI melanoma),growth (SK-MEL-28 melanoma),growth (SK-MEL-2 melanoma),growth (EKVX NSCLC),growth (SN12C renal),growth (UO-31 renal),growth (TK-10 renal),growth (ACHN renal),growth (CAKI-1 renal),growth (A498 renal),growth (MOLT-4 leukemia),growth (CCRF-CEM leukemia)
COc1ccc(/C(N)=N/C(N)=N/c2nc3ccccc3s2)cc1,62.6%,104%,23.5%,86.2%,68%,62%,72%,59.6%,22.8%,79.6%,66.7%,61%,79%,57.4%,117%,80.8%,40%,64.9%,74.6%,–
N#Cc1cnc2ccc(-c3cnc4[nH]ncc4c3)cc2c1N1CCc2cc(F)c(Cl)cc21,3.32% (active),2.58% (active),-9.27% (active),14.2%,20.5%,6.58% (active),-37.2% (active),-18.5% (active),-9.51% (active),31.3%,-5.98% (active),-1.26% (active),9.07% (active),-8.85% (active),13.1%,12.5%,15.1%,-53.7% (active),4.01% (active),–
COc1cc(/C=C2\C(=O)Nc3ccccc32)ccc1OCc1ccc(F)cc1,101%,105%,106%,99.3%,106%,101%,102%,92.7%,97.3%,110%,107%,97.7%,100%,84.7%,130%,102%,–,89.2%,96.8%,102%
O=C(NNc1nc2cc(F)ccc2n2c(CN3CC4CNCC4C3)ccc12)c1cnccn1 (centres undefined),18.1%,29.2%,54.3%,33.5%,27.2%,27.2%,11.2%,1.75% (active),7.74% (active),31.5%,30.9%,25.9%,27.5%,19.7%,22.4%,17.4%,–,36.9%,5.6% (active),12.1%
C#Cc1ccc(C(=O)NCc2ccc(/C=C/C(=O)c3nccn3C)cc2)cc1,2.77% (active),8.87% (active),67.3%,16.9%,17.3%,30.7%,38.8%,21%,-74.8% (active),48.8%,87%,36.4%,14.8%,29.3%,45.1%,21.6%,43.2%,38.1%,1.15% (active),–
Cc1cc(S(=O)(=O)N(C)C)cc(NCC(=O)NC(=O)NCC(C)C)c1C,110%,114%,45%,105%,108%,101%,96.5%,91.8%,96.4%,102%,105%,63.1%,87.9%,57.1%,68.2%,94.4%,64.3%,51.7%,96.1%,–
NC(N)=Nc1ccc(Oc2cccc(NC(N)=Nc3ccc(Cl)c(C(F)(F)F)c3)c2)cc1,84.3%,46.7%,65%,13.9%,23%,6.36% (active),42%,47.8%,-26.5% (active),70%,83%,64.4%,31%,87%,74%,87.8%,–,54%,51.9%,61.8%
C=CCn1c(SCC(=O)Nc2ccc(C(=O)/C=C/c3cc(OC)c(OC)c(OC)c3)cc2)nnc1-c1c[nH]c2ccccc12,-20.3% (active),-57.2% (active),91.2%,21.7%,8.96% (active),40.6%,25.2%,36.7%,-65.1% (active),41.7%,101%,73.7%,34.1%,43.5%,144%,52.2%,–,44%,2.78% (active),5.4% (active)
CCc1cccc(NC(=O)CNc2cc(S(=O)(=O)N(C)C)cc(C)c2C)c1,106%,104%,47%,97.3%,104%,81.6%,82.8%,72.5%,89.9%,99.5%,102%,50.7%,69.4%,48.5%,65%,91.3%,50.5%,35.5%,82.4%,–
Cc1ccc(NC(=O)CNc2cc(C(N)=O)cc(F)c2C)c(Cl)c1,103%,114%,48.4%,101%,106%,85.7%,97.1%,81.5%,94.1%,99.5%,101%,47.5%,77.1%,50.4%,102%,88.9%,62.6%,39%,90.5%,–
O=C(O)c1cn(C2CC2)c2cc(N3CCN(C(=O)CN4C(=O)CSC4=O)CC3)c(F)cc2c1=O,112%,112%,45.3%,100%,115%,91.2%,102%,91%,102%,101%,113%,74.4%,91.7%,56.4%,73.5%,93.7%,76.2%,101%,109%,–
O=C(Nc1ccc2c(ccn2Cc2ccccn2)c1)c1cnccn1,112%,109%,57.9%,102%,105%,101%,97.5%,89.6%,98.3%,111%,103%,75.7%,75.9%,57%,61.9%,100%,66.2%,40.8%,101%,–
Nc1nc(Nc2ccccc2SSc2ccccc2Nc2nc(N)nc(-c3ccc4ccccc4c3)n2)nc(-c2ccc3ccccc3c2)n1,66.9%,102%,45.9%,92.9%,45.7%,45.5%,92.3%,85%,-70.7% (active),102%,99.4%,44.7%,70%,-19.1% (active),117%,69.5%,35%,94%,62.5%,–
COc1ccc2c(c1)c(CC(=O)[Se]CC#N)c(C)n2C(=O)c1ccc(Cl)cc1,7.36% (active),-8.37% (active),73%,50.3%,19.7%,8.19% (active),-6.8% (active),55.2%,-35.8% (active),37.6%,39.3%,-2.11% (active),74%,-3.23% (active),-5.49% (active),12%,–,-17.1% (active),10.8%,8.66% (active)
CC/C(=C/c1cc(OC)ccc1O)c1ccc2cc(OC)ccc2[o+]1,23.9%,15.7%,48.3%,47.3%,66.5%,40%,40.7%,21.4%,60%,61.8%,71.8%,76.3%,73.9%,68.7%,116%,58.5%,–,29.5%,53.4%,39.3%
C=CCn1c(SCC(=O)Nc2ccc(C(=O)/C=C/c3ccc(Br)cc3)cc2)nnc1-c1c[nH]c2ccccc12,93.4%,94.1%,95.4%,89.1%,87.9%,68%,72.3%,64.6%,49%,97.1%,93.4%,82.2%,81.1%,59.7%,95.9%,87.8%,–,88.9%,66.3%,83%
